# Source: PubChem
# RBX1-CUL1 inh – inhibitors of human ROC1-CUL1 ubiquitin ligase activity; 140,000 compounds, 0.6% hits; in vitro K48 di-Ub FRET, acceptor:donor ratio, 45 min; AID 1347404, 2020; E3 ubiquitin-protein ligase RBX1 (Homo sapiens) + Cullin-1 (Homo sapiens), P62877+Q13616; inhibition, % at 10 µM; in the data active = inhibition above about 25%
# * marks the source's active call; other numbers are inactive results. This excerpt belongs to a sample that is enriched for hits.
SMILES,RBX1-CUL1 inh
Cc1ccc(C(=O)c2coc3ccc(O)c(Cl)c23)cc1,0
CC1=NN(c2ccc(F)cc2)C(=O)C1=Cc1c(O)n(-c2ccccc2)c(=S)n(-c2ccccc2)c1=O,0
CCOC(=O)C#CCN1C(=O)c2ccccc2C1=O,40*
O=C1NN(c2ccc(I)cc2)C(=O)/C1=C\c1ccc(-c2cccc(C(=O)O)c2)o1,33*
O=c1/c(=C\c2ccc(O)cc2)sc2n1C(c1cccs1)C1=C(N=2)c2ccccc2CC1 (centres undefined),10
CCOc1cc2oc(C)c(-c3ccccc3Cl)c(=O)c2cc1CC,11
COc1cc(CC(=NC(=O)c2ccccc2)C(=O)Nc2ccc(F)cc2)c([N+](=O)[O-])cc1OC,0
CC(C)(C)OC(=O)Nc1cc2ccc1CCc1ccc(cc1)CC2,-4
COc1ccc(C(=O)N2CCC(N3CCCC(C(=O)NC4CC4)C3)CC2)o1 (centres undefined),-1
CC(C)COc1cccc(-c2cc(C(=O)NC(=S)Nc3ccccc3O)c3ccccc3n2)c1,3
Cc1ccc(-c2nn3c(N)c(C=C4C=Nc5ccccc54)c(=O)nc3s2)cc1,2
CCCCCCN1C(=O)NC(=O)/C(=C\c2ccc3c(c2)OCO3)C1=O,7
O=C(COc1ccccc1-c1ccnn1-c1ccccc1)N/N=C/c1cc2ccccc2nc1Cl,-4
COc1cccc(C(=S)NCS(=O)(=O)c2ccc(C)cc2)c1,-5
Cc1ccc(NS(=O)(=O)c2ccccc2)c(O)c1,11
CC(C)OC(=O)c1cccc(NC(=O)Cn2nnc3sc4c(c3c2=O)CCCC4)c1,5
CC1=NN(c2nc(-c3ccc(Br)cc3)cs2)C(=O)C1N=Nc1nccs1 (centres undefined),78*
CN1C(=O)C(C(c2ccc(C(F)(F)F)cc2)C2C(=O)N(C)C(=S)N(C)C2=O)C(=O)N(C)C1=S,-2
CCOC(=O)c1c(-c2ccco2)csc1NC(=O)CSc1cc(C)c2ccccc2n1,91*
COc1ccc(C(=O)c2cc(C)ccc2OC)cc1,-1
COc1cc(/C=C2/C(=O)NN(c3ccccc3)C2=O)cc(Br)c1OC(C)=O,-1
COc1ccccc1CCC(=O)Nc1cnn(CC(=O)NC(C)Cc2ccsc2)c1 (centres undefined),-7
Oc1ccc(-c2cnc3ccccc3n2)cc1,3
CC(CN1C(C)CCCC1C)OC(=O)c1ccc(Br)cc1 (centres undefined),-6
CCOc1ccc2nc(N3CCCC3C(=O)NCC3(N4CCOCC4)CCCC3)nc(C)c2c1 (centres undefined),-7
SMILES,RBX1-CUL1 inh
O=C1/C(=C/c2ccc(O)c(O)c2)Oc2ccccc21,97*
CC1=C(c2ccccc2)SC2=NCCCN21,14
O=C(NCCOc1cccnc1)C1CCC(=O)N(CCc2ccccn2)C1 (centres undefined),9
COc1ccc(C2C3=C(N=c4s/c(=C/c5ccc(C(=O)O)cc5)c(=O)n42)c2ccccc2CC3)cc1 (centres undefined),76*
CCc1c(C)[nH]n(-c2nc3ccccc3s2)c1=O,6
CCN(Cc1ccccc1)C(=O)c1cc(NC(=O)COC)cc2ncn(Cc3ccc(F)cc3)c12,-2
Cc1cnc(C)c(N2CCN(Cc3cnc(S(C)(=O)=O)n3CC(C)C)CC2)n1,5
CCN=C1CC=CC=C(C(=O)/C=C/c2ccc(Cl)cc2Cl)C1=O,4
Fc1ccc(-c2nnc3sc(/C=C/c4ccco4)nn23)cc1,95*
CCN=C1CC=CC=C(C(=O)/C=C/c2ncccc2C)C1=O,36*
NCCCSc1nc2c(c(=O)n1Cc1ccccc1)C1(CCCCC1)Cc1ccccc1-2,92*
CC1(C)CCC2=C(C1)N(c1ccccc1)C(=O)C(c1ccccc1)C2=O (centres undefined),3
Cc1cc(C)cc(NC(=O)c2sc3nc(-c4cc5ccccc5oc4=O)[nH]c(=O)c3c2C)c1,5
Cc1nc2c(nc1Cl)c(=O)n(C)c(=O)n2C,-5
O=C(O)CSc1cccnc1Sc1ccc(Cl)cc1,5
CC(C)Oc1ccc(CC2=NC(=S)NC2=O)cc1,4
COc1ccc2c(c1)CCC1C2=CCN2C(=O)CCC12 (centres undefined),3
Cc1c(CSc2nnnn2-c2ccccc2)cccc1-c1ccccc1,-2
Cc1c(C)n2c3c(=O)n(C)c(=O)n(C)c3nc2n1-c1cccc(O)c1,1
COc1ccc(/C=C2\C(=O)N(Cc3ccco3)C(=O)N(C(C)C)C2=O)c(OC)c1,101*
CCc1ccc(-c2nc3cc(NC(=O)/C=C\c4ccco4)ccc3o2)cc1,6
c1ccc(-c2cc3ccccn3c3cccc2-3)cc1,93*
Cc1cccc2c1NC(C)(C)c1ssc(=Nc3cc(Cl)ccc3Cl)c1-2,3
COc1cnc2c(=O)n(C)c(=O)n(C)c2n1,2
COc1cc(Cl)cc(/C=C2\C(=O)Nc3ccc(Br)cc32)c1OC,3
